Assay results reported in PubChem BioAssay (EPA / NIEHS).
Several values for one entry are separate records, joined by “and”; a condition that tells them apart may be missing. Equal entries are not always repeated. Results filed as inconclusive are left out. Some compounds were tested as several samples or in several runs, with calls that do not always agree. Activity calls are given as the source filed them. The calls were made as follows: active = hit-call score of the fitted dose curve at least 0.9, where 1 is the maximum; inconclusive = response in the unintended direction; inactive = score below 0.9.

biological target: human Androgen Receptor (AR), AR (gene 367) (UniProt P10275); test: NVS_NR_hAR: NovaScreen (NVS) Nuclear Receptor Binding Assay for human Androgen Receptor (AR) (AID 2283332)
Sequence (P10275 whole entry, looked up): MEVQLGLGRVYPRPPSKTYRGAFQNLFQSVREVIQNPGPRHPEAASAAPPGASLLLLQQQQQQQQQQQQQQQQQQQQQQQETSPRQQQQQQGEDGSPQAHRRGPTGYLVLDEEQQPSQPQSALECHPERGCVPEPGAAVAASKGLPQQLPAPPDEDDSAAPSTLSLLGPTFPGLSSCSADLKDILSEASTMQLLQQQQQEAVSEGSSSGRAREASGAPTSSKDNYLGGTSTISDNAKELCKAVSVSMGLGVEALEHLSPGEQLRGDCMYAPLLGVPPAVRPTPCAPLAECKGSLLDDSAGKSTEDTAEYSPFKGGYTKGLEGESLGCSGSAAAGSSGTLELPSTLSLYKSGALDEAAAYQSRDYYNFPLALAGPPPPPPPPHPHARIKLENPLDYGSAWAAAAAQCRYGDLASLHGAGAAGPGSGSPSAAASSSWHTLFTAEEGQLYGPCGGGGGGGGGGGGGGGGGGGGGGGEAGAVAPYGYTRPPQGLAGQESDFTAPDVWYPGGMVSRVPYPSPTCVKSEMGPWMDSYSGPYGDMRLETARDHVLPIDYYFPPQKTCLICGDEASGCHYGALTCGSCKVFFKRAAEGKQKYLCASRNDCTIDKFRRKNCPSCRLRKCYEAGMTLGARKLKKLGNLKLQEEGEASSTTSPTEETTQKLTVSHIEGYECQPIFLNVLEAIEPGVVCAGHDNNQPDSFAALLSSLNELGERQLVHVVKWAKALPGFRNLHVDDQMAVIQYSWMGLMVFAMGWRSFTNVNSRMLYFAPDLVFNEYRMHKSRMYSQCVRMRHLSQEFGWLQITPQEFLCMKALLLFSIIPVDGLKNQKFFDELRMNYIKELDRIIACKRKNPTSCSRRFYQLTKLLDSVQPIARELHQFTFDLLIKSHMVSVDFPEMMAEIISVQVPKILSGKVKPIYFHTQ
Summary of the method: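 Actives from a duplicate 25 uM single-point screen went on to concentration series. Read-out after 20 h was scintillation counting of displaced radioligand in LnCAP extract, with DMSO as baseline.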

SMILES	AC50	outcome
CC12CC1(C)C(=O)N(c1cc(Cl)cc(Cl)c1)C2=O (stereo not drawn)	17.1 nM (active) and 355 nM (active)	
N#CCCO		inactive
Cl/C=C\C[N+]12CN3CN(CN(C3)C1)C2		inactive
CCN(CC)C(=O)Cl		inactive

biological target: rat Peripheral-type Benzodiazepine Receptor (PBR), Tspo (gene 24230) (UniProt P16257); test: NVS_MP_rPBR: NovaScreen (NVS) Membrane Protein Assay for rat Peripheral-type Benzodiazepine Receptor (PBR) (AID 2283335)
Sequence (P16257 whole entry, looked up): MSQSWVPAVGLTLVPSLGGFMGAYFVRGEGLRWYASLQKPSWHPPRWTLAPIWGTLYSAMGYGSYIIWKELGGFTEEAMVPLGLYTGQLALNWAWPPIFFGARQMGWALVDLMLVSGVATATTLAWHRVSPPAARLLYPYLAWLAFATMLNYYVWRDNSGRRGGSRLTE
Summary of the method: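 Radioligand displacement, rat kidney membrane prep, 1 h exposure, filter-based scintillation read; DMSO baseline, loss-of-signal scored. Primary screen at 25 uM in duplicate, actives followed up in concentration series.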

SMILES	outcome	AC50
O=Cc1cccc(Oc2ccccc2)c1	inactive	
CC12CC1(C)C(=O)N(c1cc(Cl)cc(Cl)c1)C2=O (stereo not drawn)		6.63 µM (active) and 1.03 µM (active) and 850 nM (active)
O=C(Cc1ccccc1)c1ccccc1		9.94 µM (active)
CC(C)(C)CC(C)(C)c1ccc(O)cc1	inactive	
O=[N+]([O-])c1ccc2c3c(cccc13)CC2		13.3 µM (active)
Nc1cccc2ccccc12	inactive	
C[C@@H]1C[C@@H]([C@H](O)CC2CC(=O)NC(=O)C2)C(=O)[C@@H](C)C1	inactive	33.3 µM (active)
Cn1sc(Cl)cc1=O	inactive	
CCOP(=S)(OCC)Oc1ccc(S(C)=O)cc1 (stereo not drawn)	inactive	
CCNc1nc(NC(C)(C)C)nc(SC)n1	inactive	
O=C1C2(Cl)C3(Cl)C4(Cl)C(Cl)(Cl)C5(Cl)C3(Cl)C1(Cl)C5(Cl)C24Cl (stereo not drawn)	inactive	
Clc1ccc(C2(Cn3cncn3)CC(Br)CO2)c(Cl)c1 (stereo not drawn)		14.5 µM (active)
CCCCCCCCC(=O)NCc1ccc(O)c(OC)c1		6.25 µM (active)
